# Sampled rows, rich in hits. Any-hit rate of the full collection: about 5.3%.
# Tau fibril ThT – inhibitors of human tau fibril formation, thioflavin T binding; P10636; recombinant tau K18 P301L, heparin-induced fibrillization, ThT fluorescence; Potency, µM (highest dose often 57.4 µM), inactives show at the highest dose activity, negative = inhibition, hits mostly inhibitors; 2.1% of 270,000 active; further: potency means the concentration at half of the fitted maximal effect; nearly all actives have a fitted effect of over 55% in size
# Target sequence (P10636 561-689 P618L limits assumed): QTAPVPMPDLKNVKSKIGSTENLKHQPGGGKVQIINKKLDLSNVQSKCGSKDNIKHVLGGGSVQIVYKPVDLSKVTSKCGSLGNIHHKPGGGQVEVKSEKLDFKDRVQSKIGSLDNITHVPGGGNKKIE
#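 Heparin-induced fibrillization of the P301L-mutant K18 repeat-domain fragment of human tau was followed by ThT binding in quantitative high-throughput format.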
# Coupling enz – counter-screen for Giardia aldolase inhibitors: coupling enzyme system | 0.67% of 290,000 active | AID 2472 | coupling enzyme system counterscreen, AmpLite Red fluorescence | activity change, negative = inhibition, % at 58.2 µM, hits read low; in the data active means activity change below about -30%
#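 Fluorescence at 525 nm excitation and 598 nm emission measured inhibition of the coupled detection system without aldolase. Compounds (at 57.5 uM final) were preincubated 10 min at room temperature with coupling enzyme reagent before a 20 min substrate/AmpLite Red step.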
# Tau fibril FP – blocks human tau fibril formation measured by polarization. K18 P301L tau heparin fibrillization, Alexa594 FP, 6 h. Potency, µM (doses to about 57.7 µM), without a hit: at the top dose activity, negative = inhibition, usual class: inhibitors. 0.39% of 280,000 active. AID 1468; further: potency means the concentration at half of the fitted maximal effect; nearly all actives have a fitted effect of over 55% in size
#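 Compound effects on tau fibrillization are measured by Alexa 594 fluorescence polarization (ex 555, em 632 nm). K18 P301L tau is used at 15 uM with 0.24 uM labeled tracer, and 20 uM heparin induces aggregation over 6 hr at 37 C.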
# Sfp PPTase inh – Sfp phosphopantetheinyl transferase inhibition; Q9F4F7; Biochemical Sfp PPTase activity, qHTS; Potency, µM, without a hit: largest response in the series, negative = inhibition, usual class: inhibitors; 3.5% of 310,000 active; AID 1490;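 further: the enzyme is Sfp with the accession as filed and its product quenches rhodamine fluorescence; potency means the concentration at half of the fitted maximal effect; 0% = enzyme reaction without inhibitor and -100% = no enzyme wells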
#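 Reaction rates are the 30-min fluorescence difference (ex 525, em 598 nm) in wells containing 15 nM Sfp, 5 uM rhodamine-CoA and 12.5 uM BHQ-2-YbbR at pH 7.6 with 10 mM MgCl2.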
# Tau fluor counter – counter-screen for tau fibril formation inhibitors | 0.93% of 280,000 active | Potency, µM (series often up to 57.7 µM), inactives show at the top dose activity change, negative = decrease | tau K18 P301L Alexa594 fluorescence, heparin fibrillization; further: potency means the concentration at half of the fitted maximal effect; nearly all actives have a fitted effect of over 55% in size
#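 Human tau K18 P301L (15 uM unlabeled, 0.24 uM Alexa 594-labeled) in 100 mM sodium acetate pH 7 with 20 uM heparin, 6 hr at 37 C. ThT 30 uM added, 1 hr ambient; Alexa 594 FP and total fluorescence read at 555/632 nm.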
# JMJD2E inh – blocks human JMJD2E demethylase activity; Potency, µM (series often up to 57.1 µM), without a hit: top-dose activity change, negative = inhibition, usual class: inhibitors; 1.6% of 230,000 active; JMJD2E catalytic domain, FDH-coupled NADH fluorescence (FDH is formaldehyde dehydrogenase); B2RXH2; active means well fitted inhibition curve with a large enough effect, not every such curve was filed as active; inconclusive means small, poorly fitted or top-dose-only effect, or another doubt; inactive means no such curve, though single readings can be large or run the other way;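 further: potency means the concentration at half of the fitted maximal effect; 0% = wells with enzyme and -100% = buffer wells without enzyme; nearly all actives have a fitted effect of over 50% in size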
# Target sequence (B2RXH2 1-337 limits assumed): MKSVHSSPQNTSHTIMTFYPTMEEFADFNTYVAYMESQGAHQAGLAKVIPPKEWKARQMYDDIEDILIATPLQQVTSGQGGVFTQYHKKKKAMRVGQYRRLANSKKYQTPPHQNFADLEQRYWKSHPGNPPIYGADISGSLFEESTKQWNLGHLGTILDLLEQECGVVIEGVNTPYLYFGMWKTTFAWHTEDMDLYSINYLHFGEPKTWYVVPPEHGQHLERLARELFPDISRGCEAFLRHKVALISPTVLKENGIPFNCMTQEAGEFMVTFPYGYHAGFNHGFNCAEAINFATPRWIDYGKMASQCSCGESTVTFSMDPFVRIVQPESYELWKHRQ
# An asterisk follows results filed as active; ? = inconclusive; / = not tested or not shown; [ ] = another dose, or the depositor's remark. Unless noted, the call rests on the fitted dose curve; in most records, active means well fitted curve in the direction sought with a large enough effect; inconclusive means small, poorly fitted or top-dose-only effect, or another doubt; inactive means no such curve, though single readings can be large; an effect the other way counts as inactive or inconclusive. Unless noted, on the % scale 0 is the no-effect control and ±100 the full control effect.
SMILES,Tau fibril ThT,Coupling enz,Tau fibril FP,Sfp PPTase inh,Tau fluor counter,JMJD2E inh
CCOCCCNC(=O)c1ccc(-n2c(-c3ccccc3)cc3c2CCCC3)cc1,?,/,-6.1%,/,?,/
COC(=O)/C=C1\SC(=NC(=O)c2cccc(Cl)c2)NC1=O,-12.1%,4.6,-10.1%,44.7µM*,-6.7%,7.9%
Cc1cccc(Nc2nc(CC(=O)O)cs2)c1,?,-1.2,9.7%,?,-15.6%,-1.4%
CC1(C)Cc2c(C#N)c(N)sc(=S)c2CO1,?,-18.5,?,44.7µM*,-18.0%,?
O=C(Cc1sc(Nc2ccccc2)nc1-c1ccccc1)NCc1ccccc1,6.2%,-6.0,3.3%,?,2.8%,1.7%
O=C(C[n+]1cc(-c2ccc(Cl)cc2)n2c1CCCCC2)c1ccccc1,-8.7%,-0.4,0.8%,2.3%,-3.6%,3.0%
CC(C)NC(=O)c1ccc(-n2c(-c3ccccc3)cc3c2CCCCC3)cc1,8.7%,/,12.6µM*,/,?,/
COc1cc(NS(=O)(=O)c2ccc([N+](=O)[O-])cc2)c2ncccc2c1,/,-17.9,/,5.9%,/,/
Cc1ccc(Cl)cc1Nc1nc(-c2sc(NC(=O)c3ccccc3)nc2C)cs1,?,0.1,3.2%,-21.1%,?,?
O=C(Oc1ccccc1F)c1nc(SCc2ccccc2F)ncc1Cl,22.4µM*,/,-8.9%,/,-24.6%,/
Cc1ccc(-c2csc(-c3c[nH]c4ccccc34)n2)c(C)c1,14.1µM*,-3.1,?,31.4%,10µM*[quencher],?
CN(C)c1ncc2nc(-c3ccc(F)cc3)c(=O)n(CCC#N)c2n1,/,0.9,/,11.9%,/,/
Cc1cc(N2CCN(C)CC2)nc2ccc(NC(=O)Nc3ccc(F)cc3F)cc12,?,/,?,/,15.8µM*[quencher],/
CCCn1c(C)nc2c(NCCCCN3CCCC3)nc(C)nc21,-2.6%,0.9,-9.5%,33.0%,-1.8%,0.2%
CCOC(=O)c1c(-c2ccccc2)csc1NC(=O)C1CCCO1 (stereo not given),?,4.1,-10.9%,31.6µM*,-18.8%,?
C/C=C/C=C/C(=O)N1CC2(CC(c3cccc(NC(=O)CCCCC)c3)=NO2)C[C@H]1C(N)=O (stereo not given in full),0.2%,-0.6,-3.8%,22.4µM*,14.6%,-12.0%
CC(C)NC(=O)c1cc2c(-c3ccc(Cl)cc3)nn(C)c2s1,-2.4%,3.1,-6.8%,2.6%,-3.1%,8.91µM*
O=C(CC(Nc1cccc(Cl)c1Cl)C(=O)OCC(=O)c1cccs1)c1ccccc1 (stereo not given),3.2%,0.2,?,56.2µM*,-22.3%,-6.3%
Cc1ccc2scc(N3CCCCC3)c(=O)c2c1,?,/,-3.5%,/,-9.8%,/
CN(C)/C=N/NC(=O)c1ccccc1,1.5%,-0.6,0.8%,1.3%,4.6%,?
O=C(O)c1cc(N=Nc2c(O)ccc3ccccc23)cc(C(=O)O)c1,15.8µM*,-1.4,-4.1%,11.8%,-11.2%,-12.1%
O=C(NCc1ccc(Cl)cc1)C(=O)Nc1ccc(Br)cc1,1.3%,/,-9.2%,/,-4.6%,/
CCOC(=O)c1sc2ncc([N+](=O)[O-])cc2c1N,7.94µM*,-3.6,7.9%,16.4%,-19.0%,2.5%
CC1CC=CC2C1C(=O)N(Cc1ccccc1)C2c1ccc(/C=C/c2ccccc2)cc1F (stereo not given),/,0.0,/,-8.2%,/,/
O=C1C2C3C=CC(CC3)C2C(=O)N1/N=C/c1ccc(O)c(O)c1 (stereo not given),-8.5%,1.6,-5.1%,-28.7%,-13.4%,15.8µM*
SMILES,Tau fibril ThT,Coupling enz,Tau fibril FP,Sfp PPTase inh,Tau fluor counter,JMJD2E inh
CC(=O)Nc1ccc(CN2CCc3c([nH]c4ccccc34)C2c2ccccn2)cc1 (stereo not given),?,-9.3,-4.4%,1.1%,-28.5%,25.1µM*
CCCN1C(=O)CC(c2ccco2)Sc2ccccc21 (stereo not given),-3.8%,4.2,8.4%,35.5µM*,6.7%,3.6%
O=C(Nc1cc(-c2ccc(Cl)cc2)no1)c1ccc(F)cc1,-0.5%,/,-2.1%,/,-3.2%,/
CC(C)C(=O)N1CCN(c2ccc([N+](=O)[O-])cc2Cl)CC1,-12.9%,5.9,-2.3%,-19.8%,8.6%,5.4%
C/C(=N\Nc1nccnc1Cl)c1ccc(O)cc1,/,-0.5,/,?,/,/
O=C(CSc1ccc(-c2ccco2)nn1)NC1CCCCC1,?,0.9,2.1%,25.1µM*,-13.7%,?
COc1ccc(CNC(=O)c2c(C)oc3c2C(=O)c2ccccc2C3=O)cc1,?,-44.6*,5.7%,9.6%,?,-13.1%
Cc1cccc(C)c1NC(=S)N(CCN(C)C)C(C)c1ccccn1 (stereo not given),-3.5%,1.6,0.5%,-25.3%,-1.0%,?
CCOC(=O)CNC(c1ccccc1)c1cc(Br)ccc1NC(=O)OCC (stereo not given),-8.6%,-1.1,-11.2%,7.4%,-15.2%,-2.9%
COc1ccc(CNC(=O)/C=C/C(=O)O)cc1OC,3.4%,-2.0,-10.5%,-4.5%,-1.4%,5.0%
O=C(CSc1cccc2cccnc12)NCc1ccco1,-15.9%,-12.3,1.7%,79.4µM*,-11.6%,?
CC(C)C1=CC2=CC[C@@H]3[C@](C)(CCC[C@@]3(C)C(=O)O)[C@H]2CC1,/,/,/,-4.1%,/,/
C/C(=N\Nc1cc(-c2ccccc2)nc(-c2ccccc2)n1)c1ccc(O)c(C)c1,-1.7%,-0.1,6.3%,11.5%,1.2%,-3.5%
COc1ccc(-c2oc3ncn4nc(COc5ccccc5C)nc4c3c2-c2ccc(OC)cc2)cc1,0.9%,/,-0.3%,/,-7.0%,/
COc1cccc(Nc2nc(-c3cccs3)nc3ccccc23)c1,9.6%,-1.0,25.1µM*,1.6%,?,?
O=C(CCCN1C(=O)/C(=C/c2ccco2)SC1=S)Nc1ccccc1C(=O)O,?,2.3,-8.1%,50.1µM*,-20.6%,?
COc1ccccc1N=Nc1ccc(N)c(C)c1,/,0.1,/,1.0%,/,/
O=C(c1ccc(CSc2nc3ccncc3n2Cc2cccc(F)c2)cc1)N1CCCCC1,-2.8%,/,-0.3%,/,-7.4%,/
COc1ccc2oc(=O)c(-c3csc(-c4ccc(Br)cc4)n3)cc2c1,6.3%,/,-11.2%,/,-10.0%,/
CCOc1ccc(C2NC(=O)C(C#N)=C(S)N2c2cccc(C)c2)cc1OC (stereo not given),31.6µM*,5.7,?,?,-24.8%,-12.5%
CCOC(=O)c1c(-c2ccsc2)csc1N,?,-33.7*,6.0%,56.2µM*,-24.7%,-11.5%
NS(=O)(=O)c1cccc(NC(=S)NC(=O)c2cccc([N+](=O)[O-])c2)c1,-12.2%,1.8,0.2%,50.1µM*,-16.3%,9.6%

# From PubChem
